From publication PMC8384837, “Expanding the binding specificity for RNA recognition by a PUF domain” come the findings set out here.

Residue numbers refer to the chain shown, from its start.

Assay in all cases: yeast three-hybrid, YBZ-1, SC-Leu-His + 0.5 mM 3-AT, 4 days
Holding throughout (conditions): tags: N-Gal4 AD-HA kept; label: inside an RPR1-promoter hybrid RNA with tandem MS2 sites; ssRNA

For one assay, the target named is PUM1 PUF domain R1-KIR (Homo sapiens, UniProt Q14671 828-1176, S863K;R864I;Q867R). The procedure, abridged: (§1)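 Pumilio-1 PUF domain libraries, randomized at the three base-contacting residues of each repeat, were co-expressed with matching RNA elements from a centromeric plasmid in strain YBZ-1, which carries a LexA–MS2 coat fusion and a HIS3 reporter. Transformants grew for four days on SC-Leu (input) or on SC-Leu-His + 0.5 mM 3-AT (selection), and the repeat regions were PCR-amplified and Illumina-sequenced. The interaction score is the log change in variant frequency from input to selection. That logarithm is base 2, with a pseudocount of 1 where a variant was absent.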

For another assay, the target named is T1, PUM1 PUF domain R6-NFC (Homo sapiens, UniProt Q14671 828-1176, Y1044F;Q1047C).
T1 sequence: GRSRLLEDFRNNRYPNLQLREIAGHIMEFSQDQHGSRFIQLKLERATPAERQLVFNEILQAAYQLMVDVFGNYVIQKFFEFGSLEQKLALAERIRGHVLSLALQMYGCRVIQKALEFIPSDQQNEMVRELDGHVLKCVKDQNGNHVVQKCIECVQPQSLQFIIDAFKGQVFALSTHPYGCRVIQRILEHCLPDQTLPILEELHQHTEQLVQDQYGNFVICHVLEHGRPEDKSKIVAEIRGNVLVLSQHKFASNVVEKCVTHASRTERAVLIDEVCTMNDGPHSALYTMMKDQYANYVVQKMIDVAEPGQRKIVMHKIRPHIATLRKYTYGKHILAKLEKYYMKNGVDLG
In short, it runs like this:
as §1

A further assay concerns the target T2, PUM1 PUF domain R6-QFR (Homo sapiens, UniProt Q14671 828-1176, N1043Q;Y1044F;Q1047R).
T2 sequence: T1 sequence with N216Q, C220R
In short, it runs like this: as §1

The target of the next assay is PUM1 PUF domain R5-RHI (Homo sapiens, UniProt Q14671 828-1176, C1007R;R1008H;Q1011I). In short, it runs like this:
as §1

The target in another assay is PUM1 PUF domain R8-AFR (Homo sapiens, UniProt Q14671 828-1176, N1122A;Y1123F;Q1126R). The procedure, abridged:
as §1

The next assay addresses PUM1 PUF domain R8-SWR (Homo sapiens, UniProt Q14671 828-1176, N1122S;Y1123W;Q1126R). In short, it runs like this: as §1
The target of another assay is PUM1 PUF domain R8-RYL (Homo sapiens, UniProt Q14671 828-1176, N1122R;Q1126L). In short, it runs like this:
as §1

For the next assay, the target named is PUM1 PUF domain R3-LRA (Homo sapiens, UniProt Q14671 828-1176, C935L;Q939A). In short, it runs like this: as §1
In the next assay the target is PUM1 PUF domain R3-NPV (Homo sapiens, UniProt Q14671 828-1176, C935N;R936P;Q939V). The procedure, abridged: as §1
The target in a further assay is PUM1 PUF domain R5-RNR (Homo sapiens, UniProt Q14671 828-1176, C1007R;R1008N;Q1011R). The procedure, abridged: as §1

In the case of “GGCUAGAACUAGUGGAUCCCCCGGCGCCCGGCGGCUCGAGCCCGGGUAAGUGUAAAUCGUCUGCAUGCCGCCGGGCGCCAUGCCUGCAGGUCGACUCUAGAAAACAUG”, the binding signal with PUM1 PUF domain R1-KIR was 4.83 log2 enrichment (interaction score).
For “GGCUAGAACUAGUGGAUCCCCCGGCGCCCGGCGGCUCGAGCCCGGGUAAGUGUAAAUAGUCUGCAUGCCGCCGGGCGCCAUGCCUGCAGGUCGACUCUAGAAAACAUG”, the binding signal with PUM1 PUF domain R6-NFC is 3.34 log2 enrichment (interaction score); in the assay with PUM1 PUF domain R6-QFR it was 7.93 log2 enrichment (interaction score); in the assay with PUM1 PUF domain R5-RHI it was 3.02 log2 enrichment (interaction score); with PUM1 PUF domain R8-AFR, 3.56 log2 enrichment (interaction score); in the assay with PUM1 PUF domain R8-SWR, 6.3 log2 enrichment (interaction score); with PUM1 PUF domain R8-RYL, 5.73 log2 enrichment (interaction score).
On to “GGCUAGAACUAGUGGAUCCCCCGGCGCCCGGCGGCUCGAGCCCGGGUAAGCGUAAAUAGUCUGCAUGCCGCCGGGCGCCAUGCCUGCAGGUCGACUCUAGAAAACAUG”, for which the binding signal was 3.34 log2 enrichment (interaction score) in the assay with PUM1 PUF domain R8-AFR, 5.3 log2 enrichment (interaction score) with PUM1 PUF domain R8-SWR and 5.95 log2 enrichment (interaction score) in the assay with PUM1 PUF domain R8-RYL.
On to “GGCUAGAACUAGUGGAUCCCCCGGCGCCCGGCGGCUCGAGCCCGGGUAAGUGUAAUUAGUCUGCAUGCCGCCGGGCGCCAUGCCUGCAGGUCGACUCUAGAAAACAUG”, for which the binding signal in the assay with PUM1 PUF domain R3-LRA is 1.5 log2 enrichment (interaction score); in the assay with PUM1 PUF domain R3-NPV it was 2.64 log2 enrichment (interaction score).
As for “GGCUAGAACUAGUGGAUCCCCCGGCGCCCGGCGGCUCGAGCCCGGGUAAGUGUAAGUAGUCUGCAUGCCGCCGGGCGCCAUGCCUGCAGGUCGACUCUAGAAAACAUG”, the binding signal with PUM1 PUF domain R3-LRA was 4.29 log2 enrichment (interaction score).
Take “GGCUAGAACUAGUGGAUCCCCCGGCGCCCGGCGGCUCGAGCCCGGGUAAGUGUCAAUAGUCUGCAUGCCGCCGGGCGCCAUGCCUGCAGGUCGACUCUAGAAAACAUG”: the binding signal in the assay with PUM1 PUF domain R5-RNR is 3.17 log2 enrichment (interaction score); in the assay with PUM1 PUF domain R5-RHI, 4.97 log2 enrichment (interaction score).
With “GGCUAGAACUAGUGGAUCCCCCGGCGCCCGGCGGCUCGAGCCCGGGUAAGUGUUAAUAGUCUGCAUGCCGCCGGGCGCCAUGCCUGCAGGUCGACUCUAGAAAACAUG”, the binding signal with PUM1 PUF domain R5-RHI was 5.86 log2 enrichment (interaction score).
“GGCUAGAACUAGUGGAUCCCCCGGCGCCCGGCGGCUCGAGCCCGGGUAAGUGCAAAUAGUCUGCAUGCCGCCGGGCGCCAUGCCUGCAGGUCGACUCUAGAAAACAUG”: in the assay with PUM1 PUF domain R6-QFR, the binding signal is 4.65 log2 enrichment (interaction score).
